Set-up in all cases: scale not given: direction of the effect not stated beside the values
The target in test [1] is Protein translocase subunit SecA (Escherichia coli (strain K12)) (UniProt P10408). Put plainly: Assay to Identify E. coli SecA ATPase Inhibitors. The format is functional. The note with it: 30 µM.
The target in test [2] is T1, Ubiquitin-activating enzyme e1, putative (Leishmania donovani (strain BPK282A1)) (UniProt E9BSI1).
T1 sequence (whole entry): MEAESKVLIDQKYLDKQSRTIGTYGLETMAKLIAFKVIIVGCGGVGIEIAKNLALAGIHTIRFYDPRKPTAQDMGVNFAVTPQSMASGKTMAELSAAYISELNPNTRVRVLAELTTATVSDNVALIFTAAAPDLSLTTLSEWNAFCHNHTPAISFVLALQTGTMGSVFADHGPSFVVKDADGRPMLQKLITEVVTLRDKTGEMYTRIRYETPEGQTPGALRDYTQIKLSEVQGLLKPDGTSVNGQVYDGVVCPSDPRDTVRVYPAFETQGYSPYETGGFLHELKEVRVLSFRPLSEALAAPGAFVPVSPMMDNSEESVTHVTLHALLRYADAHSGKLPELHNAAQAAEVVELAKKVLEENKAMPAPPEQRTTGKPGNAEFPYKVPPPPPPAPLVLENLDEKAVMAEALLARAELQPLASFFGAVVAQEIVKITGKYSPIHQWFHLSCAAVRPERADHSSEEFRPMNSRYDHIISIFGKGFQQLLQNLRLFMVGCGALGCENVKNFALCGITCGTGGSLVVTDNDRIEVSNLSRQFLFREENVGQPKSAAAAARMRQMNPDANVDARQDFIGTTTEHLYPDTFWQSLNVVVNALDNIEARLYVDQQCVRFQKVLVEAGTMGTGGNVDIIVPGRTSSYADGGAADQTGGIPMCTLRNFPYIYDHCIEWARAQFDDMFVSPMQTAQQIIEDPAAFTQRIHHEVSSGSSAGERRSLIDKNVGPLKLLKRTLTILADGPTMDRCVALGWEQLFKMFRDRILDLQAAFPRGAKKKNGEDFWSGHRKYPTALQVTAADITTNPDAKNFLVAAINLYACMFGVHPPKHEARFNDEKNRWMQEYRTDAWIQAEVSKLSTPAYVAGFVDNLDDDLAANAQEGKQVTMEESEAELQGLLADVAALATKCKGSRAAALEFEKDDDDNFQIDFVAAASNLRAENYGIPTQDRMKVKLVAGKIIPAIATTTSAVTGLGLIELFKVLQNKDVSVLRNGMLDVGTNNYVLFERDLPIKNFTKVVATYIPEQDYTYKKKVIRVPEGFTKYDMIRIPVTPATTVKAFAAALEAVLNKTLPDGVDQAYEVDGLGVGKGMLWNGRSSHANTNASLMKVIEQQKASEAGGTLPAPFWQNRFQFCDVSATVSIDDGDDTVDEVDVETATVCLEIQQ
Description: Leishmania donovani Ubiquitin Activating Enzyme (LdE1). The format is functional. The note with it: 30 µM.

Test [3] deals with AMP-activated protein kinase, AMPK (Homo sapiens) (UniProt P54646+O43741+P54619+Q9UGJ0+Q9Y478+Q13131+Q9UGI9). Put plainly: AMP-dependent Kinase enzyme assay. An in vitro enzyme assay that detects ADP turnover that is directly proportional to AMPK activity. This uses naive AMPK that is activated during the assay with MK-8722. The format is functional. The note with it: 30 µM.
The target of test [4] is Sialic acid-binding Ig-like lectin 9 (Homo sapiens) (UniProt Q9Y336). Put plainly: Hs-Siglec9 ALPHAscreen SOP 20170721. The note with it: 10 µM. In general terms: Bead proximity is the source of the signal in Alpha formats.
For the next test, the system named is Trypanosoma cruzi. Put plainly: Trypanosoma cruzi phosphomannomutase and mannose-1-phosphate guanylyltransferase assay. The format is functional. The note with it: 10 µM.
Test [5] addresses T2, Arginase-2, mitochondrial (Homo sapiens) (UniProt P78540).
T2 sequence (whole entry): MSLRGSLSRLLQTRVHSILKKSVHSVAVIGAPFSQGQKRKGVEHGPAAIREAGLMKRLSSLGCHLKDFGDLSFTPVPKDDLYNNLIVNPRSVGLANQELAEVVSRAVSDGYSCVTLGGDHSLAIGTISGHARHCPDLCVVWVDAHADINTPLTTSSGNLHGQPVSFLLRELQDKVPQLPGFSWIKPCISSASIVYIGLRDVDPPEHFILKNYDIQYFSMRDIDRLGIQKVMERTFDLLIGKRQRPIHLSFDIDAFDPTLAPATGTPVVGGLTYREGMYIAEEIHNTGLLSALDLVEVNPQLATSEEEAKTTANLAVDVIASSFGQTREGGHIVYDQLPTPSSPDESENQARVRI
Description: in vitro enzyme assay to detect the production of urea directly proportional to the activity of Arginase II. Also: in the data most compounds retested in dose-response had high values. The format is functional. The note with it: 33.3 µM.

The target in test [6] is T3, Proteasome subunit beta (Trypanosoma cruzi) (UniProt O96673).
T3 sequence (whole entry): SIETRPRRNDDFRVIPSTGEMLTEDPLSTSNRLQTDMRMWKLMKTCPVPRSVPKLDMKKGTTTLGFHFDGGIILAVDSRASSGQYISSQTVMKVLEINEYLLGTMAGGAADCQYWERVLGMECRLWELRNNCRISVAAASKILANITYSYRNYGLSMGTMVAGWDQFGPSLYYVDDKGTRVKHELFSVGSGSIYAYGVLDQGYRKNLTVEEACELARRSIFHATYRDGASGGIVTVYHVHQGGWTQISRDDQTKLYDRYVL
Description: Trypanosoma cruzi proteasome chymotrypsin-like activity (TcProtChymo) assay. Also: in the data most compounds retested in dose-response had high values. Particulars: 9.37 µM. The class given is functional.

For another test, the species on record is Homo sapiens. Put plainly: To identify inhibition of the IFN signalling (Jak-Stat) pathway via expression of an eGFP reporter gene under the control of an IFN-stimulated response element (ISRE) containing MxA promoter. The format is functional. The note with it: 30 µM.
Test [7] addresses T4, Tyrosyl-tRNA synthetase, putative (Trypanosoma cruzi (strain CL Brener)) (UniProt Q4DSP6).
T4 sequence (whole entry): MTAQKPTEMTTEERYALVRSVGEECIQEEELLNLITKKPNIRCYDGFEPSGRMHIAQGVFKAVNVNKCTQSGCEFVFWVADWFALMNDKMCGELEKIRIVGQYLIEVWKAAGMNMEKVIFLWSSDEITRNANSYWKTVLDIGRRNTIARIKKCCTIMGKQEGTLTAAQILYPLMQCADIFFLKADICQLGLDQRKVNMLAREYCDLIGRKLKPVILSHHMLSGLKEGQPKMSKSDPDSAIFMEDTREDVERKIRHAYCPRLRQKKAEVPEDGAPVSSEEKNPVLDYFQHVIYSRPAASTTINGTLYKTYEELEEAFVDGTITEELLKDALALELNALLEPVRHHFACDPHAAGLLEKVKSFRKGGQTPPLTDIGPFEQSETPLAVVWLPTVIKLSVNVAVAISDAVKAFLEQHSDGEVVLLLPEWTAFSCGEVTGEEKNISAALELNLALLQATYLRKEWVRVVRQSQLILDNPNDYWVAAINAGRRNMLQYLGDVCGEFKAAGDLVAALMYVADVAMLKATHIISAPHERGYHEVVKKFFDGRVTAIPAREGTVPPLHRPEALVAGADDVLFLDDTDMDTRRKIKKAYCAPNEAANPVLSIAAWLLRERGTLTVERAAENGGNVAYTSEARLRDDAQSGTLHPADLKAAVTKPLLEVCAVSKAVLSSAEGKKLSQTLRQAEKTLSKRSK
Description: Trypanosoma cruzi tyrosyl tRNA synthetase (TcYRS) _High Tyrosine SOP. Also: in the data most compounds retested in dose-response had high values. The class given is functional. Particulars: 30 µM.

In test [8] the target is T4, Tyrosyl-tRNA synthetase, putative (Trypanosoma cruzi (strain CL Brener)). Description: Trypanosoma cruzi tyrosyl tRNA synthetase (TcYRS) SOP. Particulars: 30 µM. The class given is functional.
Test [9] has as its target Chromo domain-containing protein 1 (Saccharomyces cerevisiae (strain ATCC 204508 / S288c) (Baker's yeast)) (UniProt P32657). Description: ScCHD-1 Enzyme Inhibition Assay. Also: in the data most compounds retested in dose-response had high values. The note with it: 30 µM. The format is functional.

Each structure is given as a SMILES string. For some of these results: Potency and affinity values are given separately.

Chain of Protein translocase subunit SecA (Escherichia coli (strain K12)) (P10408 whole entry): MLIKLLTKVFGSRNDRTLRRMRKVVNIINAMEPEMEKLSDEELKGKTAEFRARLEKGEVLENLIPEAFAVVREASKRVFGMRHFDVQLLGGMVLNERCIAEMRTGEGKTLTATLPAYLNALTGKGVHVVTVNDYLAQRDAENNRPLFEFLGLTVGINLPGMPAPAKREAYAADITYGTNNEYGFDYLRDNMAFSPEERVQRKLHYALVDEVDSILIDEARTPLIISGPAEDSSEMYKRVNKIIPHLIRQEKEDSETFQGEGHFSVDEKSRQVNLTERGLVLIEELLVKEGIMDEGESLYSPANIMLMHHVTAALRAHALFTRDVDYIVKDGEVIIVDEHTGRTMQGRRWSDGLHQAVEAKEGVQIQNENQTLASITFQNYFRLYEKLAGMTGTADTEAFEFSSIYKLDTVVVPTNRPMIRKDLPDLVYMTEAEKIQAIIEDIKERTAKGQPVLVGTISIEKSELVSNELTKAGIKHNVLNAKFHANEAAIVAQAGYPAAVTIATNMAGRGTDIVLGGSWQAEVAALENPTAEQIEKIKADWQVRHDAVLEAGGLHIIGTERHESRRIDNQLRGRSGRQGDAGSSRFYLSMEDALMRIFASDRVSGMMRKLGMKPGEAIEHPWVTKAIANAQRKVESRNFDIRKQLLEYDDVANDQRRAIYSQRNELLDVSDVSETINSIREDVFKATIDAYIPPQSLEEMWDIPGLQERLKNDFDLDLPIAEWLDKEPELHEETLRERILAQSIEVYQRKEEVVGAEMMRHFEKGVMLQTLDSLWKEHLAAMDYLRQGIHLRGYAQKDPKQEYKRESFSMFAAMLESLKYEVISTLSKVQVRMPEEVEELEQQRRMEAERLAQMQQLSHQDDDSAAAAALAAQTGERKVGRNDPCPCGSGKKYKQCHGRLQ
Chain of Sialic acid-binding Ig-like lectin 9 (Homo sapiens) (Q9Y336 whole entry): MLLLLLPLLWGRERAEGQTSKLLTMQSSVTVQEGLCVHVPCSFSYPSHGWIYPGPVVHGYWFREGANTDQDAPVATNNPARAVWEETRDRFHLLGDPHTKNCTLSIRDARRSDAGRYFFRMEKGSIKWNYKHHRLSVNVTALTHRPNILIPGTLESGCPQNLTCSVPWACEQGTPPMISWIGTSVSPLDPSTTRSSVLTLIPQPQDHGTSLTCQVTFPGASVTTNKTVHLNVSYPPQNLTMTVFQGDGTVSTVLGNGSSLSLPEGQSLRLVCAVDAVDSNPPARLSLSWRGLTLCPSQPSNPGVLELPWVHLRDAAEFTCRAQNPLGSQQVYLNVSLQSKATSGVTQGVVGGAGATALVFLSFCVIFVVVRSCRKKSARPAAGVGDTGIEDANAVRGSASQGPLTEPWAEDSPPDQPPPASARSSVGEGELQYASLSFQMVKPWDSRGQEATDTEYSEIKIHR
Chain of Chromo domain-containing protein 1 (Saccharomyces cerevisiae (strain ATCC 204508 / S288c) (Baker's yeast)) (P32657 whole entry, the tested form may be a part): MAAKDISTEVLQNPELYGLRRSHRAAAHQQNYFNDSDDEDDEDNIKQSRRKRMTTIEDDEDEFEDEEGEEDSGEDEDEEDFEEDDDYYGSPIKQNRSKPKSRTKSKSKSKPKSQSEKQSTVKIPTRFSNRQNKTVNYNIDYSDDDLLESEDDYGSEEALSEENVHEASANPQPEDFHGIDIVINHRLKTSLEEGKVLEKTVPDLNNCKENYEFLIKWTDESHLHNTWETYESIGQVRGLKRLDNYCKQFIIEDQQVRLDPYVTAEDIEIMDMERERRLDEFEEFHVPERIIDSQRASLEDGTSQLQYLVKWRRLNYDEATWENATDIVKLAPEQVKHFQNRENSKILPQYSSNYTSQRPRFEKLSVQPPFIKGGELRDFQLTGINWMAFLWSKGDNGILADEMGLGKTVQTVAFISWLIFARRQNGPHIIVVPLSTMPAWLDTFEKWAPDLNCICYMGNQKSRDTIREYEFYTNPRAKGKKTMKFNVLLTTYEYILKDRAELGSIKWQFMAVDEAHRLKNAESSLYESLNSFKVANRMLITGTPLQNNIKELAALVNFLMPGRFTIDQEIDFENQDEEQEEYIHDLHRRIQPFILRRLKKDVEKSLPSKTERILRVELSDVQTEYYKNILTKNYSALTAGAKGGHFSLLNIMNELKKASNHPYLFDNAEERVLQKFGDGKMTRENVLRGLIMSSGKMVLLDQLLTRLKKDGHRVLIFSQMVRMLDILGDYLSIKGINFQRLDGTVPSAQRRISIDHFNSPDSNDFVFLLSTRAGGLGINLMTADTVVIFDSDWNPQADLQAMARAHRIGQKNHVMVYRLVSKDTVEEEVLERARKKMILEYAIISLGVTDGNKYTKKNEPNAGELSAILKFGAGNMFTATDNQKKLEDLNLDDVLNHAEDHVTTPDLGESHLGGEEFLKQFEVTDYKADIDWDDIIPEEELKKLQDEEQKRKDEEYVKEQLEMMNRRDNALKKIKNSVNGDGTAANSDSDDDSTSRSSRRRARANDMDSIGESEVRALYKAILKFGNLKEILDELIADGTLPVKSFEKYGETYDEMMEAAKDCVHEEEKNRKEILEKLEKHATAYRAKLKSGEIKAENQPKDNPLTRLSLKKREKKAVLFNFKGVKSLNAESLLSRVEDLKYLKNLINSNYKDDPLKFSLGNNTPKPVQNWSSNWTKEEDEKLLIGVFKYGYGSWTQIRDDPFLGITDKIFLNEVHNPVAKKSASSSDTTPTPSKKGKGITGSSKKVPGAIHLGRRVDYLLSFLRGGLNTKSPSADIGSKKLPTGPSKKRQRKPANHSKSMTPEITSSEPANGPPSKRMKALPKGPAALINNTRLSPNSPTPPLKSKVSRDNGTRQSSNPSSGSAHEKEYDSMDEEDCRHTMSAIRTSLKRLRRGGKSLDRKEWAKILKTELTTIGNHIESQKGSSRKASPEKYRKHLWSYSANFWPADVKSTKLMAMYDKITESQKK

As to `O=C(CCN1CCCC1c1cccs1)N1CCc2sccc2C1` (stereo unspecified), the Percent Effect was 0.699% in test [1]; -29.7% in test [2]; -9.71% in test [3]; 3.83% in test [4]; -1.6% with Trypanosoma cruzi; -18% in test [5]. For the same compound, the Percent Effect is 3.96% in test [6]; 5.67% in the test filed under Homo sapiens; 3.45% in test [7]; -11.1% in test [8]; 2.06% in test [9].

Turning to `Cc1[nH]ncc1C(=O)N1CCCC(c2cc(C(F)(F)F)[nH]n2)C1` (stereo unspecified), the Percent Effect was -6.98% in [1]; 8.11% in [2]; -26.4% in [3]; 5.54% in test [4]; -6.59% in the test with Trypanosoma cruzi; -3.51% in test [5]. Also, the Percent Effect in test [6] amounted to 2.69%; in the test filed under Homo sapiens it was 14.8%; in test [7], 2.97%; in test [8] it was 6.1%; in test [9], 3.81%.

With `CCC1(CC)Cc2ccccc2-c2nc(NCCO)[nH]c(=O)c21`, the Percent Effect is -5.77% in [1]; 10.5% in test [2]; 29.9% in test [3]; 1.17% in test [4]; -2.63% in the test on Trypanosoma cruzi; 3.55% in test [5]. For the same compound, the Percent Effect in test [6] is 26.4%; in the test filed under Homo sapiens, 29.8%; in [7], 5.32%; in test [8] it was 10.4%; in [9] it was -13.3%.

In the case of `CCn1ncnc1C(C)NC(=O)C1CCN(C(C)C)CC1` (stereo unspecified), the Percent Effect is -3.72% in [1]; 5.41% in [2]; -4.36% in test [3]; 22.1% in test [4]; 0.0978% in the test on Trypanosoma cruzi; 2.73% in [5]. The Percent Effect in test [6] is 15%; in the test listed under Homo sapiens it was -2.01%; in test [7] it was 9.68%; in [8] it was 21%; in test [9], -5.24%.

With `Cc1ccc(-c2ncc(C(=O)NCCNc3ncccn3)s2)c(C)c1`, the Percent Effect was -2.83% in test [1]; 5.41% in [2]; 2.58% in test [3]; 1.25% in [4]; 7.83% in the test on Trypanosoma cruzi; -2.4% in test [5]. Besides, the Percent Effect in test [6] was 1.8%; in the test filed under Homo sapiens, 11.8%; in test [7], 5.42%; in [8], 16.1%; in test [9], -8.22%.

In the case of `COc1ccccc1CN1C(=O)O[C@@H]2CN(c3nccs3)C[C@@H]21`, the Percent Effect in test [1] is -8.53%; in [2], 0%; in test [3], 2%; in [4], 2.51%; with Trypanosoma cruzi, -5.75%; in test [5] it was -3.12%. In addition, the Percent Effect is 11.2% in test [6]; 15.3% in the test listed under Homo sapiens; 2.73% in [7]; 3.7% in [8]; -3.84% in test [9].

As for `Cc1nnc2n1CCN(C(=O)COCCOc1ccccc1)C2`, the Percent Effect in test [1] is -3.64%; in test [2] it was -21.5%; in test [3] it was 10%; in test [4], 1.03%; with Trypanosoma cruzi, -1.33%; in test [5], 4.95%. Besides, the Percent Effect in [6] is 7.89%; in the test filed under Homo sapiens, 3.44%; in test [7], 5.21%; in test [8], 12.7%; in [9], -1.76%.

Consider `COc1cccc(C(=O)N2CCc3ncnc(C)c3CC2)c1`, for which the Percent Effect is -2.5% in test [1]; 2.74% in test [2]; -0.34% in test [3]; 2.4% in [4]; -5.16% in the test with Trypanosoma cruzi; 0.399% in [5]. Also, the Percent Effect is 10.4% in [6]; 2.5% in the test filed under Homo sapiens; 6.25% in test [7]; 11.1% in test [8]; -8.63% in test [9].

As to `Cc1nc(C)n(CC2CCCN(c3ncnc4[nH]ccc34)C2)n1` (stereo unspecified), the Percent Effect in test [1] was -4.25%; in test [2], 11.4%; in test [3], 69.9%; in [4], 5.73%; in the test with Trypanosoma cruzi, -4.21%; in test [5] it was 0.645%. Besides, the Percent Effect in test [6] is 15.8%; in the test listed under Homo sapiens, 42.8%; in test [7] it was 6.25%; in test [8], 5.06%; in test [9] it was -4.67%.

`CCc1cc(NCCNc2cccnc2)n2nccc2n1`: the Percent Effect is -3.38% in [1]; 2.7% in test [2]; 3.96% in test [3]; 4.15% in [4]; -3.09% in the test with Trypanosoma cruzi; 1.91% in test [5]. Besides, the Percent Effect in test [6] is 10%; in the test filed under Homo sapiens it was 13.2%; in [7], 4.76%; in test [8] it was 7.32%; in test [9], -3.82%.

For the compound `O=C(CN1CCC(c2cccc(F)c2)C1)NCc1ccco1` (stereo unspecified), the Percent Effect was -1.81% in test [1]; 21.1% in test [2]; 4.1% in test [3]; -1.87% in [4]; 6.01% in the test on Trypanosoma cruzi; -1.53% in test [5]. The Percent Effect in [6] was 14.4%; in the test filed under Homo sapiens, 27.6%; in test [7], 7.35%; in test [8], 24.4%; in test [9], -8.76%.

Values taken from ChEMBL document CHEMBL3988442, “University of Dundee, Small-Polar-MMV Screening Library” (2021).
